Structures are written as SMILES. About 8,600 (12%) of roughly 69,000 compounds showed an effect of 50% or more. This excerpt belongs to a sample that is enriched for strong results.

This experiment deals with Plasmodium berghei. The experiment in a line: Screen against P. berghei liver stage (PbLuc), transformed with Luciferase, at 10uM. It is filed as functional, HepG2. Conditions: tested at 10 uM.
In the case of `CN(CC(N)=O)C(=O)C1Cc2cc(Cl)ccc2O1` (stereo not given), the INHIBITION is -5.64%. On to `Cc1ccc(CN(C)c2nccc(-c3cn(C)nc3C)n2)o1`, for which the INHIBITION is 50.7%. With `Cc1nc(C2CCCN(C(=O)CCCn3cccn3)C2)no1` (stereo not given), the INHIBITION was found to be 53.5%. As for `Cc1occc1CNC(=O)Nc1ccc2nc(N3CCOCC3)oc2c1`, the INHIBITION came to 25.8%. Take `O=C(c1ccc(S(=O)(=O)NCCc2ccncc2)cc1)N1CCCC1`: the INHIBITION amounted to 57.6%.

Regarding `Cn1cc(N2CCN(c3ccc(C#N)c(Cl)c3)CC2=O)cn1`, the INHIBITION came to -11.6%. For `COc1cc(CNCC(O)c2ccccc2)cc2c1OCO2` (stereo not given), the INHIBITION worked out at -54.6%.

For the molecule `COc1ccc(C(=O)n2nc(C)c(C)c2C)cc1`, the INHIBITION amounted to 30.7%. As for `CCN1CCC(NC(=O)Cc2csc(C(C)(C)C)n2)CC1`, the INHIBITION was 50.5%. Turning to `O=C(c1ccccc1)N1CCN(C2CCc3ccc(F)cc32)CC1` (stereo not given), the INHIBITION is recorded as 49.4%. The result for `CCOC(=O)[C@]12CCCN(Cc3nccs3)C[C@H]1CN(C(C)=O)C2` reads -1.64%; that for `O=C(CCN1CCCC1=O)Nc1cnn(-c2ccccc2Cl)c1`, -46.4%. The result for `CC(C)n1cc(C(=O)NC2CCS(=O)(=O)C2)c2ccccc2c1=O` (stereo not given) reads 11.1%; that for `CN(C)C(CNC(=O)CCNC(=O)OCC(F)(F)F)c1ccsc1` (stereo not given), 61.9%. Turning to `CCN(Cc1ccc2c(c1)OCO2)C(=O)NC(C)Cn1ccnc1` (stereo not given), the INHIBITION was 26.4%. In the case of `CN(Cc1coc(-c2ccccc2)n1)C1CCCN(c2cccnn2)C1` (stereo not given), the INHIBITION is listed as 24%. As for `O=C(CSc1nnc(N2CCCC2)s1)NC(=O)Nc1ccccc1`, the INHIBITION came out at -22.405%.

`Fc1ccccc1-c1noc2c1CN(CCN1CCOCC1)CC2`: the INHIBITION is on record as 34.5%.

For the molecule `OCc1csc(N2CCCC(CO)(Cc3cccc(Cl)c3)C2)n1` (stereo not given), the INHIBITION amounted to -14.9%.

Take `c1ccc(OCCCNCCn2cccn2)cc1`: the INHIBITION is 38.7%. With `CC(=O)NCCCC(=O)NC(C)c1nnc2n1CCC2` (stereo not given), the INHIBITION was 1.75%.

For the molecule `CCN1CCn2c(C)cnc2C12CCN(C(=O)c1ccc(Cl)cc1)CC2`, the INHIBITION was determined as 31.9%. The result for `Cc1cccc(OCC(O)CN2CCC(Cn3cccn3)CC2)c1` (stereo not given) reads 47.1%. With `COC(=O)c1ccc(CNCc2cn(C)nc2C)cc1`, the INHIBITION amounted to 70.8%. For the molecule `O=C(CN1CCN(CC(O)C2CC2)CC1)NCc1ccccc1` (stereo not given), the INHIBITION is reported as -24.6%.

Consider `O=C(CSCC1CC1)N1CCC2(CCCN(C3CCOCC3)C2=O)C1` (stereo not given), for which the INHIBITION came out at 1.48%. For the molecule `O=C(Nc1ccccc1)N1C[C@@H]2CC[C@H]1CN(Cc1ccccc1)C2`, the INHIBITION is 32.5%.

Turning to `Cn1cc(CCNCc2cc(Br)c3c(c2)OCO3)cn1`, the INHIBITION is 37.6%. With `NC(=O)CN1CCCC(C(=O)N2CCC(O)(Cc3ccccc3)CC2)C1` (stereo not given), the INHIBITION is 8.07%. Turning to `CC(C)=CCN1CCc2onc(-c3ccc(F)c(F)c3)c2C1`, the INHIBITION was 5.78%.

Regarding `CN(Cc1ccc(Cl)s1)C(=O)Cn1nc(-c2ccc(F)cc2)oc1=O`, the INHIBITION was found to be 66.1%. With `Cc1ccc(-c2cc(CN3CCOC(Cn4cncn4)C3)on2)cc1` (stereo not given), the INHIBITION was 24.6%. Take `CN1CCc2c(C#N)c(NCc3ccco3)n3cnnc3c2C1`: the INHIBITION is on record as 19.7%. With `O=C(c1ccc(S(=O)(=O)NCc2ccncc2)cc1)N1CCNCC1`, the INHIBITION came to 19.5%. In the case of `Cc1n[nH]c2nc(-c3cccc(Cl)c3)cc(C(=O)O)c12`, the INHIBITION is on record as -1.99%. With `Cc1ccc(NC2CCN(C(=O)c3ccncc3)CC2)nn1`, the INHIBITION is on record as -39.7%.

Consider `CCOC(=O)[C@]12CCCN(Cc3cccs3)C[C@H]1CN(CC(C)C)C2`, for which the INHIBITION turned out to be 60.3%. As to `CN(Cc1ccoc1)c1ccc(-c2nccn2C)nn1`, the INHIBITION is -120%. On to `CN1CC(=O)N(C2CCNCC2)Cc2c(NC3CCC3)ncnc21`, for which the INHIBITION is reported as -13%. `CC1c2ncc(CNC(=O)C3CC3)n2CCN1Cc1cccnc1` (stereo not given): the INHIBITION is listed as -5.31%. For the molecule `CN(C)C(=O)COCC1CN(C2CCC2)Cc2ncn(C)c21` (stereo not given), the INHIBITION came to -19.1%. Regarding `CCc1nc(CN2CCC(C(=O)N(C)C)CC2)cs1`, the INHIBITION came out at 11.8%.

Consider `COc1ccc(C)cc1-n1c(COC(C)C)n[nH]c1=O`, for which the INHIBITION amounted to 72.3%. On to `CC(=O)N1CCC(NC(=O)Cc2csc(C(C)(C)C)n2)CC1`, for which the INHIBITION amounted to 5.91%. `COc1ccc(Cc2nnc(NC(=O)C3CC34CCC4)s2)cc1OC` (stereo not given): the INHIBITION was 17.75%.

Regarding `Cc1cc(C(=O)NCC(F)(F)F)c2c(C3CCNCC3)noc2n1`, the INHIBITION is listed as 64%. Regarding `CCO[C@H]1CC[C@H]2[C@H]1OCCN2CCOCc1ccccc1`, the INHIBITION is reported as 4.98%. Take `CC(=O)N1CCCC1c1nccnc1Nc1cccc(C)n1` (stereo not given): the INHIBITION is reported as 39.2%. Take `c1ccc(OCc2noc(CN3CCN(C4CCCC4)CC3)n2)cc1`: the INHIBITION was 40.9%. Consider `CCc1noc(CN2CCC(c3ccnn3CCO)CC2)n1`, for which the INHIBITION is on record as -19.4%.

`CCn1cc(CNCC(c2ccc(C)s2)N2CCOCC2)cn1` (stereo not given): the INHIBITION was 14.9%. The result for `CC(=O)N[C@@H]1CN(C(=O)c2cccc(C)c2)C[C@H]1O` reads 0.19%; that for `NC(=O)c1ccccc1Oc1cnc(C2CCCN2)cn1` (stereo not given), -38.3%.

`Cc1cc(NC(=O)C2CCCN(C(=O)NCC(C)C)C2)ccn1` (stereo not given): the INHIBITION was -15.8%. In the case of `O=C(Nc1ccnc2ccnn12)c1ccc(N2CCC(O)CC2)cc1`, the INHIBITION is 38.1%. In the case of `CN(C)c1cc(CNC(=O)NCC2(C)CCCS2)ccn1` (stereo not given), the INHIBITION is -15.5%. Regarding `CCOC(=O)[C@]12CCCN(Cc3nccs3)C[C@H]1CN(S(C)(=O)=O)C2`, the INHIBITION was 5.96%. The result for `CCOCC(=O)N1CCC(c2cc3ncccc3c(O)n2)CC1` reads 0.301%; that for `CCn1ncc2c1C(COCC1CC1)CN(C(=O)c1ccncn1)C2` (stereo not given), 26.4%; that for `CCn1nc(C)c(CCN2CC3(CCOC3)CCC2=O)c1C` (stereo not given), 56.6%. Regarding `CCN1CCC(NC(=O)CN2CC(n3nc(C)cc3C)C2)CC1`, the INHIBITION is recorded as 23.5%.

For the molecule `O=C(CCn1cncn1)NC1CCS(=O)(=O)C1` (stereo not given), the INHIBITION worked out at 49.9%.

Consider `Cc1ccc(C(CNCc2cccn2C)N2CCOCC2)s1` (stereo not given), for which the INHIBITION was 38%. As for `CCCn1cc(CNCC(c2ccc(C)s2)N2CCOCC2)cn1` (stereo not given), the INHIBITION turned out to be 63.7%.

Regarding `CN(Cc1ccccc1Br)C(=O)Cn1nc(-c2ccc(F)cc2)oc1=O`, the INHIBITION turned out to be 26.8%. Take `Cc1noc(C)c1CC(=O)N1CCN(Cc2cscn2)CC1`: the INHIBITION is reported as 27.94%.

Regarding `CCCS(=O)(=O)CC(=O)N1CCCC1c1noc(C2CC2)n1` (stereo not given), the INHIBITION came to 97.2%. Take `O=C(NCC(F)F)c1ccc(S(=O)(=O)NCCc2cn[nH]c2)cc1`: the INHIBITION is reported as 35.8%. `Cc1cc(C)n(Cc2cccc(C(=O)N3CCOCC3(C)C)c2)n1`: the INHIBITION was -4.23%. For `CO[C@@H]1CCN(Cc2c(C)noc2C)[C@@H]2CN(Cc3cccnc3)C[C@@H]21`, the INHIBITION was 22.6%.

The values above are taken from ChEMBL document CHEMBL4513216, “Probing the Open Global Health Chemical Diversity Library for Multistage-Active Starting Points for Next-Generation Antimalarials” (ACS Infect Dis, 2020).
